ALDH1A1 inh = ALDH1A1 (human) enzyme inhibition; Potency, µM (titrated, usually from 75.3 µM), most hits filed as inhibitors; 7.3% of 220,000 active; Purified ALDH1A1, NADH fluorescence, propionaldehyde substrate; active means well fitted inhibition curve with a large enough effect, not every such curve was filed as active; inconclusive means small, poorly fitted or top-dose-only effect, or another doubt; inactive means no such curve, though single readings can be large or run the other way
Target sequence (P00352 whole entry, looked up): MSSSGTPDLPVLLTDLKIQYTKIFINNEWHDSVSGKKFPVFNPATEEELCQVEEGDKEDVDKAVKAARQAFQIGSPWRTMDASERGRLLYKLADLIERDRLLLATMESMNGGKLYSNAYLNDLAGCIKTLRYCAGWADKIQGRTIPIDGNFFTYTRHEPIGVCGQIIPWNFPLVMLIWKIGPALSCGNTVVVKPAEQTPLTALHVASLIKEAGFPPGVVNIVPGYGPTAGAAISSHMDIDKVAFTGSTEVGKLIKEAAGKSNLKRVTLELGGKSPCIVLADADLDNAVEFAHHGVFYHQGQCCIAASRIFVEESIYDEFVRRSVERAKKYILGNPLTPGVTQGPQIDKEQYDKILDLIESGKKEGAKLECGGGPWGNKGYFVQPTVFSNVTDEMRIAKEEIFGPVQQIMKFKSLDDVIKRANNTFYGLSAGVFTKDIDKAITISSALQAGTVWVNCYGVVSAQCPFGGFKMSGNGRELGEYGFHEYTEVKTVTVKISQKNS
RGS12 GoLoco inh = RGS12 GoLoco-Gai1 interaction inhibition | Gai1:RGS12 GoLoco peptide FP, rhodamine, 10 min | Potency, µM (series often up to 61.6 µM), actives largely listed as inhibitors | 0.44% of 230,000 active | AID 880; active means well fitted inhibition curve with a large enough effect, not every such curve was filed as active; inactive means no such curve, though single readings can be large or run the other way; further: nearly all actives have a fitted effect of over 30% in size
HTT ATP protect = Huntington cell model cytoprotection by ATP luminescence | PC12 HTT-Q103 induced, cytoprotection, ATP luminescence, 40 h | Potency, µM (titrated, usually from 56.4 µM), hits mostly activators | 0.14% of 230,000 active | AID 1471; further: nearly all actives have a fitted effect of over 45% in size
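Compounds added alongside 100 nM tebufenozide, which induces toxic Q103 huntingtin exon 1-GFP in stable PC12 cells; surviving cells quantified by luminescent ATP measurement. Medium: phenol red-free DMEM, 5% equine and 5% calf serum.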
PNC assembly inh = inhibitors of perinucleolar compartment assembly. 3.1% of 140,000 active. activity change (PNC), negative = inhibition, % at 10 µM. PC3M PTB-GFP, PNC prevalence imaging, 16 h; stronger effect = lower value;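 active means readout at or below -70, meaning at least 70% loss of cells showing the perinucleolar compartment, a nuclear body marking cancer cells; inconclusive means readout between -30 and a set limit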
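PC3M cells stably expressing PTB-GFP, 750–1000 cells/well, treated 16 h at 37 °C with compound (23 nl of library stock), in duplicate. After paraformaldehyde fixation and Hoechst stain, imaged at 20x; PNC prevalence scored by image analysis.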
HTT aggregate = reduces HttQ103-GFP aggregates in PC12 cells | 1.1% of 220,000 active | Potency, µM (top dose mostly 46.1 µM), actives largely listed as inhibitors | PC12 HttQ103-GFP aggregates, Acumen cytometry, 40 h | AID 1688; further: nearly all actives have a fitted effect of over 60% in size
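PC12 cells with ecdysone-inducible HTT exon1 Q103-GFP, induced by 100 nM tebufenozide, given compounds in a concentration series. GFP aggregates (1–25 um, 6 SD above background) counted in lysates by laser-scanning cytometry, 488 nm excitation.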
HPGD inh = inhibitors of human 15-hydroxyprostaglandin dehydrogenase (HPGD); P15428; purified HPGD, NADH fluorescence kinetic, PGE2 substrate; Potency, µM, usual class: inhibitors; 4.3% of 150,000 active; AID 894; active means well fitted inhibition curve with a large enough effect, not every such curve was filed as active; inconclusive means small, poorly fitted or top-dose-only effect, or another doubt; inactive means no such curve, though single readings can be large or run the other way
Target sequence (P15428 whole entry, looked up): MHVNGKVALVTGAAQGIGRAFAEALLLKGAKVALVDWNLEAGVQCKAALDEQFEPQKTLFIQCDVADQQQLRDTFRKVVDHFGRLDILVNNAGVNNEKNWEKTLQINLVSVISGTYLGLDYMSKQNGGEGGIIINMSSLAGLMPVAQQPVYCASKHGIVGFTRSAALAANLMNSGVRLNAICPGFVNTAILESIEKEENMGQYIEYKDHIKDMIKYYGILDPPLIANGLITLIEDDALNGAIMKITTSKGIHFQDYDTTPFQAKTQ
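20 nM HPGD preincubated 15 min at room temperature with compound in 50 mM Tris-HCl pH 8, 0.01% Tween 20. Started with 1 mM NAD+ and 30 uM prostaglandin E2; NADH fluorescence (360/450 nm) read 5 times over 30-s intervals, last minus first.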
Numbers stand for hits; [ ] = dose if it differs, or a comment. Sampled rows, rich in hits. Any-hit rate of the full collection: about 11%. Unless noted, the call rests on the fitted dose curve; in most records, active means well fitted curve in the direction sought with a large enough effect; inconclusive means small, poorly fitted or top-dose-only effect, or another doubt; inactive means no such curve, though single readings can be large; an effect the other way counts as inactive or inconclusive.

Results for COc1cc(/C=C(\C#N)c2nc3ccccc3[nH]2)cc(OC)c1O ?
ALDH1A1 inh: inactive; RGS12 GoLoco inh: inactive; HTT ATP protect: inactive[10 µM]; HTT aggregate: inactive[9.22 µM]

Results for C[C@@H]1C(=O)N(C)C(=O)c2nc[nH]c21 ?
HTT ATP protect: inactive[1.9 µM]

How did O[C@H](CN1CCN(c2cccc(Cl)c2)CC1)C(c1ccccc1)c1ccccc1 do in these assays?
ALDH1A1 inh: inactive; RGS12 GoLoco inh: inactive; HTT ATP protect: inactive; HPGD inh: inactive

Results for COc1ccc(C2=NOC(Cn3c(Cc4ccc(Cl)cc4)nc4c3c(=O)n(C)c(=O)n4C)C2)cc1 (stereo not given) ?
ALDH1A1 inh: inconclusive; RGS12 GoLoco inh: inactive; HTT ATP protect: inactive[0.074 µM]; PNC assembly inh: -108.2; HTT aggregate: inactive[9.22 µM]; HPGD inh: inconclusive

What do the screens show for `COc1ccc(/C=N\NC(=O)COc2ccccc2)c(C(=O)O)c1OC`?
ALDH1A1 inh: inactive; RGS12 GoLoco inh: inactive; HTT ATP protect: inactive[10 µM]; PNC assembly inh: inconclusive; HTT aggregate: inactive; HPGD inh: inactive

Results for Cc1ccc(-c2nc3ccccc3c(=O)n2Cc2ccccc2)cc1 ?
ALDH1A1 inh: 15.8µM; RGS12 GoLoco inh: inactive; HTT ATP protect: inactive[10 µM]; PNC assembly inh: inconclusive; HTT aggregate: inactive; HPGD inh: inactive

What do the screens show for `Cc1cc(Cl)ccc1OCC(=O)Nc1nc(N)nc(N)n1`?
ALDH1A1 inh: inactive[13.5 µM]; RGS12 GoLoco inh: inactive[14.2 µM]; HTT ATP protect: inactive[10 µM]; HPGD inh: inactive

Results for Cn1c(=O)c(-c2ccc(F)cc2)nc2cnc(N3CCOCC3)nc21 ?
ALDH1A1 inh: inconclusive; RGS12 GoLoco inh: inactive; HTT ATP protect: inactive

What do the screens show for `CCCCCCOc1ccc(N2C(=O)CC(N3CCN(CCN=CC4C(=O)CC(C)(C)CC4=O)CC3)C2=O)cc1` (stereo not given)?
ALDH1A1 inh: inconclusive; RGS12 GoLoco inh: inactive; HTT ATP protect: inactive; HTT aggregate: inactive

What do the screens show for `O=C(COc1ccc(Br)cc1Cl)NC(=O)Nc1ccc2c(c1)OCCO2`?
ALDH1A1 inh: inactive; RGS12 GoLoco inh: inactive; HTT aggregate: inactive

How did CCOC(=O)c1cc(-c2ccc(N)cc2)sc1N do in these assays?
ALDH1A1 inh: 28µM; RGS12 GoLoco inh: inactive; HTT ATP protect: inactive[10 µM]; PNC assembly inh: inactive; HTT aggregate: inactive; HPGD inh: inactive

Results for O=C(CCCn1c(=O)[nH]c2ccsc2c1=O)N1CCCCC1 ?
ALDH1A1 inh: inactive; RGS12 GoLoco inh: inactive; HTT ATP protect: inactive; PNC assembly inh: inconclusive; HTT aggregate: inactive; HPGD inh: 14.1µM

Results for COc1ccc(C2C(C#N)=C(SCC(=O)Nc3ccc(C)cc3)NC3=C2C(=O)CC(C)(C)C3)cc1 (stereo not given) ?
ALDH1A1 inh: inconclusive; RGS12 GoLoco inh: inactive; HTT ATP protect: inactive; PNC assembly inh: inactive; HTT aggregate: 11µM; HPGD inh: inconclusive

Results for CC1(C)CC(=O)c2c(noc2-c2ccccc2)C1 ?
ALDH1A1 inh: inconclusive; RGS12 GoLoco inh: inactive; HTT ATP protect: inactive; PNC assembly inh: inactive; HTT aggregate: inactive; HPGD inh: 22µM

What do the screens show for `Cc1cc(=O)[nH]c(N/N=C/C2=C(N3CCOCC3)C(=C\c3ccc(Cl)cc3)/CC2)n1`?
ALDH1A1 inh: 11.2µM; RGS12 GoLoco inh: inactive; HTT ATP protect: inactive[10 µM]; PNC assembly inh: inactive; HTT aggregate: inactive; HPGD inh: inactive

Results for Cc1cc(C=O)c(C)n1-c1ccc(Oc2ccc([N+](=O)[O-])cn2)cc1 ?
ALDH1A1 inh: 10µM; RGS12 GoLoco inh: inactive; PNC assembly inh: -118; HTT aggregate: 22µM; HPGD inh: inactive

Results for COC(=O)CC1Oc2cc3oc4c(c3cc2O1)C(=O)CC(C)(C)C4 (stereo not given) ?
ALDH1A1 inh: 10µM; RGS12 GoLoco inh: inactive; HTT ATP protect: inactive; HPGD inh: 25µM

How did COc1ccc(CCN(C)C(=O)C2CCN(Cc3ccc(C)cc3)CC2)cc1OC do in these assays?
ALDH1A1 inh: inactive; RGS12 GoLoco inh: inactive

Results for O=S(=O)(NC1CCCCC1Oc1ccccc1)c1ccccc1 (stereo not given) ?
ALDH1A1 inh: 16µM; RGS12 GoLoco inh: inactive; HTT ATP protect: inactive[10 µM]; PNC assembly inh: inactive; HTT aggregate: inactive; HPGD inh: inactive

How did COc1ccccc1OCc1ccc(C(=O)NN)cc1 do in these assays?
ALDH1A1 inh: 14µM; RGS12 GoLoco inh: inactive; HTT ATP protect: inactive; PNC assembly inh: inactive; HTT aggregate: inactive; HPGD inh: inactive

What do the screens show for `COc1ccc(N(CC(=O)NCc2ccc3c(c2)OCO3)C(=O)CCC(=O)Nc2ccccn2)cc1`?
ALDH1A1 inh: inactive; RGS12 GoLoco inh: inactive; HTT ATP protect: inactive[10 µM]; HTT aggregate: inactive[9.22 µM]

Results for OCc1cn(-c2ccc(Cl)cc2)nn1 ?
ALDH1A1 inh: inactive; RGS12 GoLoco inh: inactive; HTT ATP protect: inactive[10 µM]; HTT aggregate: inactive

What do the screens show for `COc1ccc2c(c1)Cc1cc(N=[N+]([O-])c3ccc4c(c3)Cc3cc(OC)ccc3-4)ccc1-2`?
ALDH1A1 inh: inconclusive; RGS12 GoLoco inh: inactive[14.2 µM]; HTT ATP protect: inactive[10 µM]; HPGD inh: inactive

Results for O=[N+]([O-])c1cccnc1N1CCC(c2cc(-c3ccc(Cl)cc3Cl)n[nH]2)CC1 ?
ALDH1A1 inh: inactive; RGS12 GoLoco inh: inactive; HTT ATP protect: inactive; PNC assembly inh: inactive; HTT aggregate: inconclusive; HPGD inh: inactive

What do the screens show for `CC(Cl)C(=O)NNc1cccc(Cl)n1` (stereo not given)?
ALDH1A1 inh: 20µM; RGS12 GoLoco inh: inactive; HTT ATP protect: inactive; PNC assembly inh: inactive; HTT aggregate: inactive; HPGD inh: inactive

How did Cc1sc(NC(=O)c2ccc(=O)n(C)n2)nc1-c1ccccc1 do in these assays?
ALDH1A1 inh: 28µM; RGS12 GoLoco inh: inactive; HTT ATP protect: inactive; HTT aggregate: inconclusive

Results for CC1=CC(=O)C2=C(C)C[C@@H]3OC(=O)[C@@H](C)[C@H]3C=C12 ?
ALDH1A1 inh: inactive; RGS12 GoLoco inh: inactive; HTT ATP protect: inactive; HPGD inh: inactive

What do the screens show for `Cc1cc(-c2nnc(CCC(=O)N3CCN(Cc4cccc(F)c4)CC3)o2)c(C)o1`?
ALDH1A1 inh: 28µM; RGS12 GoLoco inh: inactive; HTT ATP protect: inactive[10 µM]; HTT aggregate: inactive[9.22 µM]

Results for S=C(Nc1ccc(Cl)cc1)Nc1cccc2cnccc12 ?
ALDH1A1 inh: 18µM; RGS12 GoLoco inh: inactive; PNC assembly inh: inactive; HTT aggregate: inconclusive; HPGD inh: inconclusive

Results for Cc1ccccc1NC(=O)/C(C#N)=C\c1cccnc1 ?
ALDH1A1 inh: inactive; RGS12 GoLoco inh: inactive; HTT ATP protect: inactive[10 µM]; PNC assembly inh: -82; HTT aggregate: inactive; HPGD inh: inactive

Results for CN1CCN(c2ncc3nc(-c4ccc(Cl)cc4)c(=O)n(C)c3n2)CC1 ?
ALDH1A1 inh: inconclusive; RGS12 GoLoco inh: inactive; HTT ATP protect: inactive

How did Cc1csc2nc(CNC(=O)C3CCCCC3)cn12 do in these assays?
ALDH1A1 inh: inactive; RGS12 GoLoco inh: inactive; HTT ATP protect: inactive[10 µM]; PNC assembly inh: inactive; HTT aggregate: inactive; HPGD inh: 16µM

Assay outcomes as filed in PubChem BioAssay.
